Results taken from PubChem BioAssay AID540364 (The Scripps Research Institute Molecular Screening Center, 2011).
The whole screen tested about 360,000 compounds, of which about 2,000 (0.56%) were called active. This excerpt belongs to a sample that is enriched for actives. Values without a mark were called inactive.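 How the source made its calls: active means activation above the average of all compounds screened plus 3 SD, cutoff fixed separately per campaign (cut at about 7.5% in these data); inactive means the rest.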

Test: FXN promoter activators, primary screen, cell-based, luciferase luminescence, HEK293 lucGAA850 (AID 540364);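 further: 0% = DMSO wells and 100% = 10 µM SAHA wells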
Conditions: HEK293 lucGAA850 FXN promoter luciferase reporter, 24 h; at 6 µM; active compounds read high; percent of 10 µM SAHA response
`O=c1c2c(-c3ccccc3)ccnc2[nH]n1-c1ccccc1` gave an activation of 2.17%. With `N#CCSc1nc2ccccc2c(=O)n1-c1ccccc1` the activation was 9.45% (active). In the case of `CCC(C)(C(=O)NC1CCCC1)N(C(=O)CNC(C)=O)c1ccc(C)cc1` (configuration not stated), the activation is reported as -0.84%. `COc1ccc(S(=O)(=O)NCCCCOc2ccc(Cl)cc2)cc1` showed an activation of 1.56%. With `Cc1cc(C(=O)N2CCN(c3ccccn3)CC2)c(C)o1` the activation was 1.36%. With `CCN(CC)CCNS(=O)(=O)c1ccc(/C=C/C(=O)O)cc1` the activation was 3.64%. In the case of `CCC1(CC)Cc2ccccc2-c2nc(CCl)[nH]c(=O)c21`, the activation is reported as 8.24% (active). With `CC(C)(C)c1ccc(C(=O)NNC(=O)Cc2ccccc2)cc1` the activation was 3.03%. For `COc1cc(OC)cc(C(=O)NCCCn2ccnc2)c1`, the activation was 1.13%. In the case of `O=C(/C=C/Sc1ncn[nH]1)c1ccc(Cl)cc1`, the activation is reported as 23.3% (active). In the case of `Cc1ccc(OCC(=O)Nc2ccc(-c3nnc(-c4ccco4)o3)cc2)cc1`, the activation is reported as 9.76% (active). `O=C(NCc1ccco1)c1cc2sccc2n1Cc1ccc(F)cc1` gave an activation of 0.82%. `CC(C)CC(=O)N/C(N)=N/c1nc2ccccc2s1` gave an activation of 4.47%. `Cc1ccc(S(=O)(=O)N(C)c2nc3ccccc3n3c(C(C)C)nnc23)cc1` gave an activation of 5.84%. Compound `CCc1ccc(N(C(=O)c2csnn2)C(C(=O)NC2CCCCC2)c2cccnc2)cc1` (configuration not stated) has an activation of -1.27%. In the case of `COc1cccc(-n2c(SCC(=O)NC3CCS(=O)(=O)C3)nc3ccccc3c2=O)c1` (configuration not stated), the activation is reported as -0.8%. For `S=C(NCCCc1cnc[nH]1)NCCCN(Cc1ccc(Cl)c(Cl)c1)c1ccc(Br)cn1`, the activation was -0.12%. Compound `CC(=O)Oc1ccc(OC(C)=O)c2c1C1C=CC2CC1` has an activation of 0.61%. With `CN(C)[C@@H]1C(=O)C(C(N)=O)=C(O)[C@@]2(O)C(=O)C3=C(O)c4c(O)ccc(Cl)c4[C@@H](O)[C@H]3C[C@@H]12` the activation was 13.6% (active). With `Cc1cccc(-n2c(Cc3cc(=O)[nH]c(=O)[nH]3)nnc2SCC(=O)Nc2cccc(C(F)(F)F)c2)c1` the activation was 0.62%. In the case of `Cc1ccc(SC(CC(=O)c2ccc(C(C)(C)C)cc2)C(=O)O)cc1` (configuration not stated), the activation is reported as 9.01% (active). In the case of `CCOC(=O)C1CCN(C(=O)Cn2nc(C)c3c(C)n(-c4ccccc4)nc3c2=O)CC1`, the activation is reported as -0.2%. `COc1cc(/C=C/C(=O)Nc2ccc(OC)c(S(=O)(=O)N3CCOCC3)c2)ccc1OCC#N` gave an activation of -0.85%. `C=CCn1c(SCc2ccccc2)nc2c1c(=O)[nH]c(=O)n2C` showed an activation of 4.04%. `COc1ccc(CN2C(=O)CN=C2Nc2ccc(C)cc2C)cc1` showed an activation of 2.67%. Compound `Cc1cc(-c2n[nH]c(=S)n2/N=C/C(Br)=C/c2ccccc2)n[nH]1` has an activation of -0.09%. For `Cc1nn(CC(=O)Nc2ccc3c(c2)nc(CN2CCCCC2)n3C)c(=O)c2ccccc12`, the activation was -1.92%. `CN1C(=O)/C(=N/OC(=O)c2ccccc2Br)c2ccccc21` showed an activation of 2.92%. Compound `Cc1ccc(C(=O)NNC(=O)c2cc3cc4ccccc4nc3s2)cc1` has an activation of -0.4%. For `Cc1cccc([C@@H]2[C@@H]3C(=O)N(Cc4ccccc4)C(=O)[C@@H]3[C@]3(C)C(=O)N(c4ccc(Br)cc4)C(=O)N23)c1`, the activation was 4.94%. With `CC(C)CCC(C)NC(=O)c1ccc2nccnc2c1` (configuration not stated) the activation was 9.19% (active). With `CCOC(=O)C1Cn2c(nc3c(c2=O)C(C)(CC)Cc2ccccc2-3)S1` (configuration not stated) the activation was 1.17%. Work on `CCC(c1nnnn1Cc1ccccc1)N(Cc1cc2cc(OC)ccc2[nH]c1=O)CC1CCCO1` (configuration not stated) yielded an activation of 5.86%. With `Cc1ccn2c(-c3csc(Nc4ccc(C(=O)O)cc4)n3)c(C)nc2c1` the activation was 1.81%. `COc1ccc(OC)c(NC(=O)c2cnn(-c3ccccc3Cl)c2NC(=O)c2ccco2)c1` gave an activation of 2.28%. `CCCCOC(=O)CNc1nnc(SCC(=O)OCC)[nH]c1=O` showed an activation of 4.67%. With `O=C(NCCc1ccc(F)cc1)c1ccc2nccnc2c1` the activation was 3.24%. `COc1ccc(Cl)cc1NC(=O)CN(C)C(=O)CNC(=O)C12CC3CC(CC(C3)C1)C2` showed an activation of 1.23%. In the case of `COc1ccc(CN2[C@@H](CC(=O)O)c3cc(F)ccc3S2(=O)=O)cc1`, the activation is reported as 1.09%. For `Cc1cccn2c(=O)c3cc(C(=O)NC4CCCCC4)sc3nc12`, the activation was 2%. With `Cc1c(-c2ccccc2)nc(N)c(C#N)c1-c1cccs1` the activation was 8.43% (active). `CC(=O)CCS(=O)(=O)c1ccc(C)c(C)c1` showed an activation of 0.08%. For `Cc1ccc2c(c1)N(CC(=O)NCC1CCCO1)C(=O)CO2` (configuration not stated), the activation was 0.58%. In the case of `O=C(COc1ccc2ccc(=O)oc2c1)NCC(O)c1ccccc1` (configuration not stated), the activation is reported as 1.75%. In the case of `Cc1ccc(C(=O)N/C(=C/c2cccs2)C(=O)NCC2CCCO2)cc1` (configuration not stated), the activation is reported as 0.61%. `CC(=O)N1CC2(C)CN(C(C)=O)CC(C)(C1)C2=O` gave an activation of 1.87%. With `CCOc1cc(/C=C2\SC(N3CCCCC3)=NC2=O)ccc1O` the activation was 1.52%. Compound `CN(C)C(CNC(=O)c1cc(Br)c(Br)s1)c1ccco1` (configuration not stated) has an activation of 0.51%. For `O=C(NCCCn1ccnc1)c1cc(-c2ccccc2)on1`, the activation was 20.8% (active). In the case of `O=C(CC1NCCNC1=O)Nc1cc(Cl)cc(Cl)c1` (configuration not stated), the activation is reported as 1.12%. For `O=[N+]([O-])/C=C/c1ccc2c(ccn2Cc2ccccc2)c1`, the activation was 15.3% (active). `O=S(=O)(c1ccc(F)cc1)N1CCN(C(=S)NC2CCCC2)CC1` gave an activation of 3.66%. Compound `CC(C)(C)NC(=O)NCc1ccco1` has an activation of 0.33%. For `COC(=O)CN(C(=S)Nc1ccc(Cl)cc1)C1CC(=O)N(c2ccc(OC)cc2)C1=O` (configuration not stated), the activation was 1.91%. With `CCn1c(NCCc2ccc(OC)c(OC)c2)nc2c1c(=O)n(C)c(=O)n2C` the activation was -0.8%. `Cc1cc(C(=O)O)c(S(C)(=O)=O)s1` gave an activation of -0.08%. With `CC(OC(=O)CCC(=O)c1ccccc1)C(=O)Nc1ccc(F)cc1` (configuration not stated) the activation was 0.37%. In the case of `CN(C)C(=S)N=c1ssc(=S)n1Cc1ccco1`, the activation is reported as 16.1% (active). `CCCNC(=O)C1(C)CCCN(Cc2c(C)nn(-c3ccccc3)c2C)C1` (configuration not stated) gave an activation of 0.72%. In the case of `CCCCNC(=O)N(O)C1N(/N=C/c2ccccc2O)C(=S)SC1(C)C` (configuration not stated), the activation is reported as 14.4% (active). Work on `O=C(Nc1ccccc1N1CCCC1)c1ccc2ccccc2c1` yielded an activation of 1.86%. Work on `COc1cc(S(=O)(=O)N2CCN=C2c2ccccc2)ccc1Cl` yielded an activation of 2.5%. Work on `O=C(Nc1nccs1)C1CCCN1S(=O)(=O)c1cccc2cccnc12` (configuration not stated) yielded an activation of -0.14%. Compound `CN(c1ccccc1)c1nc(N)c([N+](=O)[O-])c(NCc2ccco2)n1` has an activation of 6.64%. For `COc1ccc(C(C#N)Nc2ccc(C)cc2)cc1` (configuration not stated), the activation was -0.7%. For `O=C(CSc1cccc2cccnc12)N/N=C/c1cccnc1`, the activation was 15.3% (active). Work on `Cc1ccccc1N1CC(c2nc3ccccc3[nH]2)CC1=O` (configuration not stated) yielded an activation of -3.78%. With `COc1ccc(-c2cc(C(F)(F)F)nc(S(C)(=O)=O)n2)cc1OC` the activation was 16.9% (active). With `COc1ccc(-c2nnc(NC(=O)CS(=O)(=O)c3ccc(Cl)cc3)o2)c(OC)c1` the activation was 2.95%. For `COc1ccccc1-c1c(C#N)c(N)nc2c1CCC2`, the activation was 1.52%. Compound `CC(=O)c1ccc(OC(=O)N2CCOCC2)cc1` has an activation of 0.72%. For `COc1ccc2[nH]c(=O)c(CN(Cc3nnnn3CCc3ccccc3)CC3CCCO3)cc2c1` (configuration not stated), the activation was 7.67% (active). Compound `CSc1nsc(SCC(=O)Nc2cc(C(=O)O)ccc2C)n1` has an activation of 0.88%. `O=C(CCN1C(=O)c2ccncc2C1=O)Nc1ccc2c(c1)OCCO2` gave an activation of -1.17%. For `COc1cccc(-c2ccc(C#N)c(SCC(=O)NCCc3ccc(Cl)cc3)n2)c1`, the activation was 1.81%. Compound `N#CCCCn1c(O)c(N=NC(=O)C(O)c2ccccc2)c2ccccc21` (configuration not stated) has an activation of 1.76%. In the case of `O=C(Nc1nnc(S(=O)(=O)N2CCOCC2)s1)c1cccc(Br)c1`, the activation is reported as 3.61%. Compound `CN(C(=O)CN1CCN(c2cc(-c3ccc(OCc4ccccc4)cc3)ncn2)CC1)c1ccccc1` has an activation of -2.58%. `c1ccc(-c2c[nH]c(-c3ccccc3)c2)cc1` gave an activation of 1.7%. `Cc1cccc(C)c1N1C(=O)CN(Cc2ccccc2)C1=S` showed an activation of 2.98%. Work on `Cc1ccc(C(=O)N2CCC(n3nccc3NC(=O)Nc3cccc(F)c3)CC2)cn1` yielded an activation of -1.64%. Work on `CSc1ccccc1-c1nnc(-c2ccc(Cl)cc2)o1` yielded an activation of 5.35%. With `COc1cc(/C=C2\Oc3ccc(C#Cc4ccc(O)cc4)cc3C2=O)cc(OC)c1` the activation was -0.08%. `O=C(COC(=O)COc1cccc(F)c1)NCC1CCCCC1` showed an activation of 2.16%. `COc1ccccc1CNC(=O)c1ccc(N(C)S(=O)(=O)c2ccc(C)cc2)cc1` showed an activation of 0.45%. Work on `COCCNc1ncnc2c1ncn2[C@H]1CN(CCN2CCOCC2)C[C@@H](CO)O1` yielded an activation of 0.56%. `COc1ccc(NC(=S)SC)cc1OC` showed an activation of 0.31%. Compound `O=C(O)c1ccc(N/N=C/c2ccc3ncccc3c2)cc1` has an activation of -3.19%. In the case of `O=C(O)CCCCCCCCCC[n+]1ccccc1`, the activation is reported as 0.28%. With `CC[C@@]12C(=O)N(c3ccccc3)C(=O)N1[C@H](c1ccc(Br)cc1)[C@@H]1C(=O)N(C(C)(C)C)C(=O)[C@@H]12` the activation was 15% (active). In the case of `COc1ccc(/C=C/C(=O)Nc2ccc(C34CC5CC(CC(O)(C5)C3)C4)cc2)cc1OC`, the activation is reported as 7.97% (active). In the case of `Cc1cc(C)n2nc(CNS(=O)(=O)c3c(F)c(F)c(F)c(F)c3F)nc2n1`, the activation is reported as 8.27% (active).
